According to PubChem BioAssay (NCATS):
Results filed as inconclusive are left out. The source made the active and inactive calls. Calls follow the shape of the dose curve; as a rule, active = well fitted cell-killing curve with a large enough effect; inconclusive = small, poorly fitted or top-dose-only effect, or effect the other way; inactive = flat fitted curve, though single readings scatter.

Legend:
Assay in all cases: Primary qHTS to identify gynecologic anti-cancer compounds using libraries of approved drugs and bioactive compounds (AID 1345084); also: nearly all actives have a fitted effect of over 55% in size
[1] = test system: Hek293T; conditions: Gynecologic cancer cell panel viability, ATPlite luminescence, 48 h, control line for the selectivity index; series mostly up to 57.5 µM
Outline: (§1)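 Five-concentration response, 48 h; readout is ATP-driven luciferase luminescence.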

[2] = test system: JEG-3; conditions: Gynecologic cancer cell panel viability, ATPlite luminescence, 48 h; series mostly up to 57.5 µM
Outline: as §1

[3] = test system: OV90; conditions: Gynecologic cancer cell panel viability, ATPlite luminescence, 48 h; series mostly up to 57.5 µM
Outline: as §1

[4] = test system: PA-1; conditions: Gynecologic cancer cell panel viability, ATPlite luminescence, 48 h; series mostly up to 57.5 µM
Outline: as §1

[5] = test system: SKOV3; conditions: Gynecologic cancer cell panel viability, ATPlite luminescence, 48 h; series mostly up to 57.5 µM
Outline: as §1

[6] = test system: Tov-21-G; conditions: Gynecologic cancer cell panel viability, ATPlite luminescence, 48 h; series mostly up to 57.5 µM
Outline: as §1

[7] = test system: Tov112D; conditions: Gynecologic cancer cell panel viability, ATPlite luminescence, 48 h; series mostly up to 57.5 µM
Outline: as §1

Measured: Potency

CCS(=O)(=O)c1ccc(OC)c(C(=O)OC)c1
inactive: all assays above

COC(=O)c1ccc(NC(C)=O)cc1OC
inactive: all assays above

Cc1sccc1Br
inactive: all assays above

CC(=O)c1ccc(O)c(C(N)=O)c1
inactive: all assays above

CO/N=C(\C(=O)O)c1csc(NC(=O)CCl)n1
inactive: all assays above
